Calls of active or inactive are those of the source. Calls follow the shape of the dose curve; as a rule, active = well fitted curve in the direction sought with a large enough effect; inactive = no such curve, though single readings can be large or run the other way.
Molecular target: Alpha-galactosidase A (Homo sapiens) (UniProt P06280)
Assay: Counterscreen for Glucocerebrosidase Inhibitors: qHTS Assay for Human alpha-Galactosidase at pH 4.5 (AID 992)
Settings: purified enzyme, fluorogenic substrate; series mostly up to 76.9 µM
Outline: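 Read-out is 4-methylumbelliferone fluorescence (365 nm excitation, 440 nm emission) after a pH 10 NaOH/glycine stop. Reactions held 2 nM enzyme and 80 uM substrate at pH 4.5 for 20 min at room temperature.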

Sequence of Alpha-galactosidase A (Homo sapiens) (P06280 whole entry, looked up): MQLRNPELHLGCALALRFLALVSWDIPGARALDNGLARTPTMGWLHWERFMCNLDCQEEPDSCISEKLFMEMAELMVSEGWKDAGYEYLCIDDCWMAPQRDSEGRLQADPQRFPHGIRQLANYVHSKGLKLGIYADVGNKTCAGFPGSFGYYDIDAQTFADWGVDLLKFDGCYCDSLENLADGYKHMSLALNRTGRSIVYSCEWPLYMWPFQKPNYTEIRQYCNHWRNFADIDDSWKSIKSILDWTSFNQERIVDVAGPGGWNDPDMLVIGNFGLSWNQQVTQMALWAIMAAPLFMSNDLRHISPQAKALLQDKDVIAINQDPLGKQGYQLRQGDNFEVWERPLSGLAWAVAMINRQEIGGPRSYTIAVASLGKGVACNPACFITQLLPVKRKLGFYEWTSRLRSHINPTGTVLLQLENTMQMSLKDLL

| Compound | outcome |
| --- | --- |
| CCCc1c(-c2ccc(O)cc2)nn(-c2ccc(O)cc2)c1-c1ccc(O)cc1 | inactive |
| CCCCCCCCCCCCCCC[C@H](O)[C@H](N)CO | inactive |
| O=c1onc2cnc3ccccc3n12 | inactive |
| Nc1ncnc2c1c(-c1ccc(Oc3ccccc3)cc1)cn2C1CCCC1 | inactive |
| Clc1nccc2c1ccc1ccccc12 | inactive |
| COc1cc(/C=C(\C#N)C(=O)c2ccc(O)c(O)c2)cc(I)c1O | inactive |
| Cc1nc(N=Nc2ccc(S(=O)(=O)O)cc2S(=O)(=O)O)c(COP(=O)(O)O)c(C=O)c1O | inactive |
| O=[N+]([O-])c1cccc2c(Br)[nH]nc12 | inactive |
| NC(N)=[N+]1CCc2ccccc2C1 | inactive |
| CC[C@H](NC(=O)c1c(C)c(-c2ccccc2)nc2ccccc12)c1ccccc1 | inactive |
| NC1(C(=O)O)CC1 | inactive |
| C#CCn1c(=O)c2c(ncn2C)n(C)c1=O | inactive |
| N[C@@H](CS(=O)O)C(=O)O | inactive |
| Cn1cc(C(=O)OCC2CCN(CCNS(C)(=O)=O)CC2)c2ccccc21 | inactive |
| C[C@H](O)C(=O)C1=Nc2c(nc(N)[nH]c2=O)NC1 | inactive |
| NCCCNCCCCNCCCN | inactive |
| O=C(O)c1ccccc1Nc1ccccc1 | inactive |
| CC(=O)NNC(=O)N1Cc2ccccc2Oc2ccc(Cl)cc21 | inactive |
| O=C(O)Cc1ccc(O)c(O)c1 | inactive |
| COc1ccc(CCN(C)CCc2ccc(OC)c(OC)c2)cc1OC | inactive |

| Compound | outcome |
| --- | --- |
| CCN(c1nc(N)c(C(=O)N=C(N)N)nc1Cl)C(C)C | inactive |
| N[C@@H](Cc1c[nH]c2ccccc12)C(=O)O | inactive |
| CNC(=O)c1cc2c(cn1)[nH]c1ccccc12 | inactive |
| COc1ccccc1N1CCN(CCCNc2c(C)c(=O)n(C)c(=O)n2C)CC1 | inactive |
| CCCCCCCCCCCCCCSCC(=O)O | inactive |
| c1ccc(CN2CCC3(CCCc4ccccc43)CC2)cc1 | inactive |
| O=C1Cc2c([nH]c3ccc(Br)cc23)-c2ccccc2N1 | inactive |
| CCCCCCCCCCC/C=C\C(C)(C)/C=C\CCCC(=O)O | inactive |
| O=C(O)C1=CCNCC1 | inactive |
| Nc1nc2ccc(Cl)cc2c2nc(-c3ccco3)nn12 | inactive |
| O=C(O)C1=CCCN(CCON=C(c2ccccc2)c2ccccc2)C1 | inactive |
| N[C@H](C(=O)O)[C@H](O)C(=O)O | inactive |
| Cc1nc(N=Nc2cc(S(=O)(=O)O)c3cc([N+](=O)[O-])cc(S(=O)(=O)O)c3c2)c(COP(=O)(O)O)c(C=O)c1O | inactive |
| COc1ccccc1N1CCN(CCCCNC(=O)c2ccc3ccccc3c2)CC1 | inactive |
| COc1ccc(C(=O)NCc2cccnc2)cc1C(=O)NCc1cccnc1 | inactive |
| C/C(=C\c1ccc(C(=O)O)cc1)c1ccc2c(c1)C(C)(C)CCC2(C)C | inactive |
| C[N+](C)(C)CC=O | inactive |
| c1ccc2nc(C3=NCCN3)ccc2c1 | inactive |
| OC1(c2ccc(Cl)cc2)CCN(Cc2c[nH]c3ccccc23)CC1 | inactive |

Source: PubChem BioAssay (NCATS)
